This note sets out measurements from PubChem BioAssay (Tox21).

Structures are written as SMILES. Records with an inconclusive call do not appear. Entries that show only a call come without a potency. Active and inactive are the calls of the source. The call rests on the fitted dose curve; in most records, active means well fitted cell-killing curve with a large enough effect in the repeat runs; inconclusive means weak or mixed curves, or effect the other way; inactive means flat fitted curve, though single readings scatter.

This assay is described as follows: qHTS assay to identify small molecule antagonists of the androgen receptor (AR) signaling pathway using the MDA cell line in the presence of 0.5 nM R1881 - cell viability counter screen (AID 1259242). Further: nearly all actives have a fitted effect of over 45% in size. Conditions: MDA-kb2 viability, CellTiter-Fluor protease fluorescence, 16 h; series mostly up to 92.4 µM. The text has this: U.S. Tox21 Program National Center for Advancing Translational Sciences [NCATS] NIH Chemical Genomics Center [NCGC] U.S. Environmental Protection Agency [EPA] National Institutes of Environmental Health Sciences [NIEHS] National Toxicology Program [NTP] U.S. Food and Drug Administration [FDA] Tox21 Assay Overview: Androgen receptor (AR) is an important member of the nuclear receptor family. Its signaling plays a critical role in AR-dependent prostate cancer and other androgen related diseases. Considerable attention has been given in the past decades to develop methods to study and screen for the environmental chemicals that have the potential to interfere with metabolic homeostasis, reproduction, developmental and behavioral functions. Therefore AR binding assay for screening androgen antagonists can be used to identify potential endocrine disruptors. MDA-kb2 cells (from ATCC, deposited by Wilson et al.) were used to screen for AR inhibitors against Tox21 compound libraries. These cells are human breast carcinoma cells that were stably transfected with a luciferase reporter gene under control of the MMTV promoter that contains response elements for both androgen receptor (AR) and glucocorticoid receptor (GR). The current screening for identification of AR inhibitors against Tox21 libraries used lower concentration of (0.5 nM) R1881 as a stimulator. The cytotoxicity of the Tox21 compound libraries against MDA-kb2 cell line was tested by measuring live-cell protease activity using CellTiter-Fluor assay in the same wells.
Tox21 Assay Protocol Summary: MDA-kb2 cells (cells cultured without CO2) were dispensed at 3,000 cells/well in 4 uL of culture medium into white wall/solid-bottom 1536-well plates (Corning Life Sciences, Corning, NY) using a Multidrop Combi (ThermoFisher Scientific, Waltham, MA) dispenser. After the assay plates were incubated at a 37C and 0% CO2 for 5 hr, 23 nL of compounds dissolved in DMSO, positive controls or DMSO only was transferred to the assay plate by a Pintool station (Kalypsys, San Diego, CA). The transfer of compounds was followed by the addition of 1 uL of 0.5 nM (final concentration) agonist (R1881)/culture medium using a Flying Reagent Dispenser (FRD, Aurora Discovery, San Diego, CA). The plates were incubated at 37C and 0% CO2 for 16 hr. For cytotoxicity assay, 1 uL of CellTiter-Fluor reagent (Promega Corporation, Madison, WI) was added to each well using the FRD and after 30 min incubation at 37C and 0% CO2, The fluorescence intensity was measured using ViewLux plate reader (PerkinElmer, Shelton, CT).
In general terms: In qHTS, concentration-response curves come from the screen itself.
For `CC(=O)Nc1ccc(/C=N/NC(N)=S)cc1`, the Potency entry is “inactive”.

Turning to `CC(C(=O)O)c1ccc(-c2ccccc2)c(F)c1` (stereo not given), the Potency entry is “inactive”.

For the compound `C=C(C)C(=O)OC(C)C`, the Potency entry was “inactive”.

Regarding `Cc1cc(NC(=O)C(=O)O)cc(C)c1Oc1ccc(O)c2c1CCC2`, the Potency result was “inactive”.

With `Oc1ccc(O)c2c(O)cccc12`, the Potency result was “inactive”.

`CCCCCCCCCCCCCCC1CO1` (stereo not given): the Potency result is “inactive”.

As for `C=CC[N+]1([C@H]2C[C@H]3[C@@H]4CC[C@H]5C[C@H](OC(C)=O)[C@@H](N6CCCCC6)C[C@]5(C)[C@H]4CC[C@]3(C)[C@H]2OC(=O)CC)CCCCC1`, the Potency entry is “inactive”.

`Cc1ccc2c(ccc3ccccc32)c1`: the Potency result was “inactive”.

Turning to `c1ccc(-c2nc[nH]c2-c2ccccc2)cc1`, the Potency result was “inactive”.

Consider `c1ccc(OCc2ccc(CCCN3CCOCC3)cc2)cc1`, for which the Potency entry was “inactive”.

As to `OCCC1CCCCN1` (stereo not given), the Potency result was “inactive”.

Consider `FC(F)(F)C(F)(F)C(F)(F)C(F)(F)C(F)(F)C(F)(F)CCI`, for which the Potency result is “inactive”.

For `O=C(NN1CCCC1)NS(=O)(=O)c1ccc(Cl)cc1`, the Potency entry is “inactive”.

For the compound `CC(=O)/C(C)=C/C1C(C)=CCCC1(C)C` (stereo not given), the Potency entry is “inactive”.

With `CCCC(=O)OCC`, the Potency entry was “inactive”.

As to `O=C(O)[C@@H]1[C@H]2C[C@H]3c4[nH]c5ccccc5c4CCN3C[C@@H]2CC[C@@H]1O`, the Potency entry was “inactive”.

With `CC(C)(C)c1cc(CO)cc(C(C)(C)C)c1O`, the Potency entry is “inactive”.

As to `Nc1nc(N)c(-c2ccccc2)s1`, the Potency entry is “inactive”.

As to `CCN(CC)C(C)CN1c2ccccc2Sc2ccccc21` (stereo not given), the Potency result was “inactive”.

For `O=S1(=O)c2cccc3cccc(c23)N1CCCN1CCN(c2ccc(F)cc2)CC1`, the Potency result was “inactive”.

`S=C(S)NCCNC(=S)S`: the Potency entry is “inactive”.

For `O=C(CCN1CCN2CCCC2C1)N1c2ccccc2Sc2ccc(Cl)cc21` (stereo not given), the viability change, negative = cytotoxic was -3.61% [at 19 µM] (inactive).

Turning to `Nc1ccc(C(=O)N2CC3CC(CN(Cc4ccccc4)C3)C2)cc1`, the Potency result was “inactive”.

In the case of `CC(C)(C)c1cc(CCC(=O)OCC(COC(=O)CCc2cc(C(C)(C)C)c(O)c(C(C)(C)C)c2)(COC(=O)CCc2cc(C(C)(C)C)c(O)c(C(C)(C)C)c2)COC(=O)CCc2cc(C(C)(C)C)c(O)c(C(C)(C)C)c2)cc(C(C)(C)C)c1O`, the Potency entry is “inactive”.

As for `O=C(O)Cc1cc(I)c(Oc2ccc(O)c(I)c2)c(I)c1`, the Potency entry was “inactive”.

With `CCCCCOC(=O)c1ccc(O)cc1`, the Potency result was “inactive”.

On to `NC(=S)N/N=C/c1cccnc1`, for which the Potency result is “inactive”.

Turning to `CC(C)c1cccc(C(C)C)c1NC(=O)NS(=O)(=O)c1cc(C(C)(C)O)co1`, the Potency result is “inactive”.

`CCOC(=O)C1=C(C)NC(C)=C(C(=O)OC)C1c1cccc([N+](=O)[O-])c1` (stereo not given): the Potency entry is “inactive”.

For `COc1cc(C(C)(C)C)c(O)c(C(C)(C)C)c1`, the Potency entry is “inactive”.

As for `CC(C)CCCC(C)CCO` (stereo not given), the Potency entry was “inactive”.

Turning to `O=C1[C@H](CC[C@H](O)c2ccc(F)cc2)[C@@H](c2ccc(O)cc2)N1c1ccc(F)cc1`, the Potency result was “inactive”.

As to `Cc1c(Cn2ccnc2)c2ccccc2n1CCC(=O)O`, the Potency result is “inactive”.

`CCCCCCCCCC=O`: the Potency result is “inactive”.

As to `CNS(=O)(=O)Cc1ccc2[nH]cc(CCN(C)C)c2c1`, the Potency result was “inactive”.

Turning to `CN1CCC(OC(c2ccccc2)c2ccccc2)CC1`, the Potency entry was “inactive”.

As for `C=CCCCCCC`, the Potency entry is “inactive”.

Turning to `CC(=O)OCCc1ccccc1`, the Potency result is “inactive”.

With `O=C(O)c1cn(C2CC2)c2cc(Cl)c(F)cc2c1=O`, the Potency result was “inactive”.

Consider `C[Si](C)O[Si](C)(C)O[Si](C)(C)O[Si](C)C`, for which the Potency entry is “inactive”.
